Source: the supplement of paper PMC9492666

Experiments:
[1] = system: HCC1937; assay: relative cell viability, compound alone, vs DMSO (fraction of DMSO control); higher = less growth inhibition; details: 72 h
[2] = system: MDA-MB-231; assay: as above; details: 72 h
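Note: viability read out with the CCK-8 kit in 96-well plates, screening a set of 303 compounds acting on lipid metabolism targets.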

Structure (SMILES)	relative cell viability [1]	relative cell viability [2]
CCCCCCCCCCCCC/C=C/[C@@H](O)[C@@H](N)CO	0.331	0.792
COc1ccc(N(C(=O)Nc2c(C)cccc2C)c2cc(Nc3ccc(N4CCN(C)CC4)cc3)ncn2)c(OC)c1	0.915	1.11
CCc1c(-c2ccccc2)c(-c2ccccc2)nn1-c1ccccc1-c1cccc(OCC(=O)O)c1	1.18	0.994
COc1ccc(CN2CCC(c3ccc4nc(C(=O)N5CCN(Cc6ccc(C(F)(F)F)cc6)CC5)[nH]c4c3)CC2)cn1	0.849	0.795
C[C@@H]1O[C@@H](O[C@H]2[C@H](Oc3cc(O)c4c(c3)O[C@H](c3ccc(O)cc3)CC4=O)O[C@H](CO)[C@@H](O)[C@@H]2O)[C@H](O)[C@H](O)[C@H]1O [Naringin]	1.24	0.892
Cn1nc(C(=O)N(Cc2ccccc2)Cc2ccc(C(=O)O)cc2)c2c1-c1cc(Cl)ccc1OC2 [Nidufexor]	0.937	0.932
Cc1nc2ccc(NCc3cccc(C(F)(F)F)c3)cc2n(CCNC(=O)CO)c1=O	0.667	0.835
CC1CC(OC(=O)C(O)c2ccccc2)CC(C)(C)C1 (centres undefined) [Cyclandelate]	1.21	0.825
CCCCCCS(=O)(=O)NC(=O)c1ccc(CSCc2ccc(-c3ccccc3)cc2)cc1	0.938	0.91
CC1=C[C@]2(O)O[C@@]3(CC2=C(C)C)[C@@H](C)CC[C@@H]13 [Curcumenol]	0.868	0.863
N#Cc1c(O)c2c(-c3ccc(-c4ccccc4O)cc3)csc2[nH]c1=O	0.719	0.907
Cc1ccc(/C=C2\SC(=S)N(CCCCCC(=O)Nc3ccc(C(=O)O)c(O)c3)C2=O)cc1	1.07	0.914
